Experimental data: PubChem BioAssay (NCI)
The panel holds about 83,000 compounds, 20% with a hit somewhere; the sample as a whole holds those more often.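 Each cell line was grown in a 96-well plate and treated with one concentration of compound for 48 hours. Values below 10 were considered active.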 Unmarked numbers belong to inactive results. Calls of active or inactive are those of the source.

system: MDA-MB-468 breast; assay: NCI-60 one-dose screen, 48 h (100 = growth as untreated, 0 = no growth, -100 = all killed); details: 10 µM unless noted

Compound	growth
O=C(Cn1cc(CO)nn1)Nc1nc2ccccc2s1	101%
COc1ccc(-c2cn3c(ccc4ccccc43)n2)cc1	108%
O=C(O)c1ccc(Nc2ncc3c(n2)-c2ccc(Cl)cc2C(c2c(F)cccc2F)=NC3)cc1	35%
FC(F)(F)c1ccc(-c2cnc(Br)nc2NC2CCCCCC2)cc1	12.6%
CCOC(=O)c1sc2ncc(-c3ccc(C)cc3)n2c1C	102%
COc1ccc(/C=C/c2nc(N3CCOCC3)c3cc(F)c(F)cc3n2)cc1OC	-6.96% (active)
CCc1c(C(=O)NCc2c(O)ccc3cccc(O)c23)[nH]c(C)c1C(C)=O	18.5%
O=C1NC(=O)C(=Cc2cn(Cc3cn(Cc4ccc(Cl)cc4Cl)nn3)c3ccccc23)C(=O)N1	2.08% (active)
CC(=O)c1cccc(Nc2ncnc3ccc(NC(=O)c4ccco4)cc23)c1	60.2%
COC(=O)c1ccc2[nH]c(O)c(C(=Nc3ccc(N(C)C(=O)CN4CCN(C)CC4)cc3)c3ccc4c(c3)OCO4)c2c1	38.3%
COc1cc2nc(N3CCC[C@@H](NC4=CC(=O)c5ccccc5C4=O)C3)nc(N)c2cc1OC	-51.3% (active)
S=c1[nH]c2cc(Cl)ccc2s1	108%
O=C1Nc2ccccc2/C1=C/c1ccc(CO)n1-c1ccc(Cl)cc1	27.8%
CCOC(=O)c1c(N)sc2cc(O)ccc12	131%
COc1ccc(S(=O)(=O)NCCCNc2nccc(-c3cn(C(C)(C)C)nc3-c3ccc(Cl)c(OC)c3)n2)cc1	76.8%
O=c1[nH]c2c(s1)CCCC2CN1CCCCC1 (stereo not given)	109%
Cc1ccc(C(=O)c2ccc(CC(=O)N/N=C/c3ccccc3O)n2C)cc1	81.1%
CN(CSc1ccc(Cl)cc1)c1ccc(CSc2ccc(Cl)cc2)cc1	17.2%
C=C(C)[C@@H]1CC[C@]2(C(=O)O)CC[C@]3(C)[C@H](CC[C@@H]4[C@@]5(C)C/C(=C/c6cccc(I)c6)C(=O)C(C)(C)[C@@H]5CC[C@]43C)[C@@H]12	25.6%
CCOC(=O)c1c(C)nc2c(c1N)/C(=C/c1cccs1)C(=O)N2Cc1ccccc1	47.6%

Compound	growth
CCN(CC)CCCC(C)N/C(c1cccc(OC)c1)=c1\c(=O)[nH]n(-c2c3ccccc3nc3ccccc23)c(=O)\c1=C(/NC(C)CCCN(CC)CC)c1cccc(OC)c1 (stereo not given)	-56.2% (active)
COc1ccc(C(=O)C/C(=C\c2ccc(Cl)cc2)C(=O)NCc2ccccc2)cc1	69.7%
COc1cccc2c1C=CC1(O2)Oc2cccc(OC)c2C=C1C (stereo not given)	39.5%
Cc1ccc(-c2nc(SCC(=O)N3CCN(c4cc5c(cc4F)c(=O)c(C(=O)O)cn5C4CC4)CC3)nc(Cl)c2C#N)cc1	95%
O=C(O)c1ccccc1Cc1ccc2c(c1)CCCC2	99.6%
CCOC(=O)C1=C(C(=O)c2ccc(Br)cc2)C(c2ccc(Br)cc2)NC(=S)N1 (stereo not given)	103%
COc1ccc(/C=C2\CN(Cc3cn(CCCNc4ccnc5cc(Cl)ccc45)nn3)C/C(=C\c3ccc(OC)cc3)C2=O)cc1	57.5%
CC(C(=O)n1cc(-c2ccccc2)c(-c2ccccc2)c1)c1ccccc1 (stereo not given)	104%
CCSC1=CC(=O)c2ccccc2C1=O	-88.1% (active)
CC/C(=C(/c1ccc(O)cc1)c1ccc(OCCN2CCCCC2)cc1)c1ccc(OC)cc1	60.7%
Cc1[nH]c(C(=O)Nc2ccc(C(=O)NCCN)cc2OC(C)C)c(Cl)c1Cl	-43.6% (active)
Brc1c[n+](Cc2ccc3ccccc3c2)cn1Cc1ccc2ccccc2c1	-29.1% (active)
CCN(CC)CCOc1ccc(Nc2ncc3cc(-c4c(Cl)cccc4Cl)c(=O)n(CCOC)c3n2)cc1	3.97% (active)
COc1ccccc1-n1c(SCc2cc(OC)c(OC)c(OC)c2)nc2ccc(Cl)cc2c1=O	21.5%
CCC(C)c1c(N)n(S(=O)(=O)c2ccc(C)cc2)oc1=O (stereo not given)	109%
CCOc1nc(-c2ccccc2)cc2c(O)c(C(=O)N/N=C/c3ccc(O)cc3O)[nH]c(=O)c12	29.9%
COc1ccc(/C=C(\C#N)c2cc3ccccc3n2C)cc1	27.6%
C[C@@H](NC(=O)c1ncnc(N)c1Cl)c1ncc(C(=O)Nc2cc(C(F)(F)F)c(Cl)cn2)s1	92.6%
CC(C)c1ccc(-c2cnc3nonc3n2)cc1	21%
Cc1cc(N=C2C=CC(=[N+](C)C)C=C2)c(N)cc1N	39.6%
